Potency and activity, negative = inhibition data for eight molecules are collected here from PubChem BioAssay (NCATS).

Unmarked numbers belong to inactive results. Entries that show only a call come without a potency. The source made the active and inactive calls. Calls follow the shape of the dose curve; as a rule, active = well fitted inhibition curve with a large enough effect; inconclusive = small, poorly fitted or top-dose-only effect; inactive = flat fitted curve, though single readings scatter.

The subject of this test is Nanoluciferase (engineered Oplophorus gracilirostris luciferase). In words: Primary Nanoluciferase (NLuc) qHTS assay for identification of artifact compounds. (AID 1845222).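 Also: NLuc secreted into diluted conditioned medium of S16 cells.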 Particulars: NLuc-conditioned medium, Nano-Glo luminescence, 5 min; series mostly up to 54.1 µM. Summed up:
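NLuc from S16 cell medium (1:55) plus test compounds, 15 min, room temperature. Luminescence after Nano-Glo (1:100) addition, 5 min.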
For orientation: In qHTS, concentration-response curves come from the screen itself.
Consider `C=C(C(=O)O)C1CCC2(C)CCC(O)C(=C)C2C1` (stereo not drawn), for which the Potency entry was “inactive”. For `CC1CCC2(CO)C(C(=O)O)=CCCC2C1(C)CCc1ccoc1` (stereo not drawn), the Potency entry was “inactive”. Same read-out and setting: to `CNC(=O)c1ccccc1Nc1cc(Nc2ccc(N3CCOCC3)cc2OC)ncc1C(F)(F)F` belongs “inactive”. Turning to `COC1CC(O[C@H]2CC[C@@]3(C)C(CCC4C3[C@H](OC(C)=O)[C@@H](OC(=O)/C=C/c3ccccc3)[C@]3(C)C(C(C)=O)CC[C@]43O)C2)OC(C)C1OC1CC(OC)C(OC2CC(OC)C(OC3OC(C)C(OC4OC(CO)C(O)C(O)C4O)C(OC)C3O)C(C)O2)C(C)O1` (stereo partly drawn), the activity, negative = inhibition was -1.88% [at 11.6 µM]. On to `C[C@@H]1O[C@@H](O[C@@H]2CO[C@@H](O[C@H]3CC[C@@]4(C)C(CC[C@]5(C)C4CC=C4[C@@H]6CC(C)(C)CC[C@]6(C(=O)O[C@@H]6O[C@H](CO)[C@@H](O)[C@H](O)[C@H]6O)CC[C@]45C)[C@]3(C)CO)[C@H](O)[C@H]2O[C@@H]2O[C@H](CO)[C@@H](O)[C@H](O)[C@H]2O)[C@H](O)[C@H](O)[C@H]1O` (stereo partly drawn), for which the activity, negative = inhibition was -0.413% [at 11.6 µM].

Take `CC(=O)O[C@@](C)(C(=O)/C=C/C(C)(C)O)[C@H]1[C@H](O)C[C@@]2(C)[C@@H]3CC=C4[C@@H](C=C(O)C(=O)C4(C)C)[C@]3(C)C(=O)C[C@]12C`: the Potency entry was “inactive”. As to `COc1cc2c(cc1O)CC[C@H]1[C@@H]2CC[C@]2(C)[C@H](O)CC[C@@H]12`, the Potency entry was “inactive”.

`COC(=O)C[C@H]1[C@]2(C)C3=C(C)[C@H](c4ccoc4)C[C@H]3O[C@@H]2[C@H](OC(C)=O)C2[C@](C)(C(=O)OC)C=CC(=O)[C@@]21C` (stereo partly drawn): the Potency result was “inactive”.
